Screens as filed in PubChem.
HCV inh: HCV inhibition; Huh7.5.1 HCVcc-Cre infection, luciferase reporter, 44 h; Potency, µM (series often up to 41.8 µM), actives largely listed as inhibitors; AID 651820; actives 3.4% (n = 340,000)
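HCVcc-Cre virus at an moi near 0.5 was added right after compound to cells cultured 4 h from seeding (1,000 cells/well). Luciferase activity was determined 44 h later, 15 min after substrate addition at RT.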
Pf growth 96h: P. falciparum growth inhibition at 96 hours; actives 6.9% (n = 320,000); P. falciparum luciferase reporter growth, 96 h; Potency, µM (titrated, usually from 28.7 µM), usual class: inhibitors; AID 504834
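Readout is luminescence from an integrated firefly luciferase in P. falciparum. Red cells, 2% hematocrit and 0.05% parasitemia final, were cultured with compound through two parasite generations (96 hours) at 37 C, 5% CO2.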
VACV Venus inh: vaccinia inhibition (Venus reporter) | Vaccinia virus Venus reporter expression, fluorescence | Potency, µM (highest dose often 36.5 µM), hits mostly inhibitors | actives 0.46% (n = 330,000) | AID 720580; calls by dose curve; tested in A549 cells; note: nearly all actives have a fitted effect of over 30% in size
Pf growth 48h: inhibits P. falciparum growth in the first generation, 48 h; Potency, µM (series often up to 28.7 µM), actives largely listed as inhibitors; P. falciparum luciferase growth in erythrocytes, 48 h; actives 5.9% (n = 310,000)
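A one-generation exposure of luciferase-tagged malaria parasites in RPMI 1640/Albumax erythrocyte culture, 37 C and 5% CO2. Inhibition is inferred from decreased luminescence after adding detection reagent.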
NS1 function inh: inhibitors of influenza NS1 protein function. Potency, µM (titrated, usually from 46.1 µM). actives 0.4% (n = 270,000). AID 2326; calls by dose curve; note: actives are rising curves; nearly all actives have a fitted effect of over 50% in size
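Read-out: OD600 growth recovery of NS1-expressing budding yeast. Cells grown overnight at 30C in -URA glucose medium, washed, resuspended and diluted 1:100 in 2% galactose assay medium, pH 6.0. Same strain lacking NS1 served as positive control.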
VACV mCherry inh: inhibitors of vaccinia virus infection (mCherry reporter signal) | Vaccinia virus mCherry reporter infection, fluorescence | actives 0.63% (n = 310,000) | Potency, µM (series often up to 36.5 µM), actives largely listed as inhibitors; calls by dose curve; tested in A549 cells; note: nearly all actives have a fitted effect of over 35% in size
Of the large screens only hits and unclear results are named; the others gave an inactive call. Rows were chosen to be rich in hits. Some 11% of all compounds tested hit in one or more screens of this group. Unless noted, calls come from the whole dose curve; as a rule, active = well fitted inhibition curve with a large enough effect; inconclusive = small, poorly fitted or top-dose-only effect, or another doubt; inactive = no such curve, though single readings can be large or run the other way.

CC(C)(C)NC(=O)C(c1ccncc1)N(C(=O)Cn1nnc(-c2ccc(F)cc2)n1)c1ccccc1F (configuration not stated)	Pf growth 48h inconclusive
CC(Oc1ccccc1F)C(=O)NNC(=O)C1CC(=O)N(c2ccc3c(c2)OCCO3)C1 (configuration not stated)	Pf growth 48h inconclusive (no result: NS1 function inh)
CCCCCCSc1ccc([C@@H]2[C@H]3C(=O)N(C)C(=O)[C@H]3[C@]3(C(=O)OC)CCCCN23)cc1	HCV inh inconclusive, Pf growth 96h 12µM, Pf growth 48h 13µM (no result: NS1 function inh)
COc1ccccc1CN(C)CC(=O)NC(=O)NC1CCCCC1	Pf growth 96h inconclusive, Pf growth 48h inconclusive (no result: VACV Venus inh, NS1 function inh, VACV mCherry inh)
Oc1c(CN2CCOCC2)cc(COCc2ccccc2)c2cccnc12	HCV inh inconclusive, VACV Venus inh inconclusive, Pf growth 48h 2.62µM, VACV mCherry inh 7.08µM
O=C(NCCSCc1ccc(Cl)cc1Cl)c1ccc(CN2CCOCC2)cc1	HCV inh 11µM, Pf growth 96h inconclusive, VACV Venus inh inconclusive
CC(=O)Oc1ccc(/C=N/NC(=O)C2CCCN2S(=O)(=O)c2ccc(Cl)cc2)cc1 (configuration not stated)	none (no result: Pf growth 48h, VACV mCherry inh)
CCSc1ccc([C@@H]2[C@@H]3C(=O)N(C)C(=O)[C@@H]3[C@]3(C(=O)OC)CCCCN23)cc1OC	none (no result: Pf growth 96h, Pf growth 48h, NS1 function inh)
O=C(c1cc(-c2ccncc2)nc2ccccc12)N1CCN(S(=O)(=O)/C=C/c2ccccc2)CC1	Pf growth 96h inconclusive, Pf growth 48h 1.85µM, NS1 function inh inconclusive
COc1cc(C(=O)N/N=C/c2cn(Cc3cccc(F)c3)c3ccccc23)ccc1O	HCV inh inconclusive, Pf growth 96h 1.65µM
CCCOc1ccccc1C1CC(=O)NC2=C1C(=O)CCC2 (configuration not stated)	HCV inh inconclusive, Pf growth 48h inconclusive (no result: VACV mCherry inh)
Cc1cc(C)nc(NC(=O)CCN2C(=O)c3ccccc3S2(=O)=O)n1	none (no result: NS1 function inh)
Nc1cccc(-c2nc3ccccc3[nH]2)c1	none (no result: VACV Venus inh, VACV mCherry inh)
COc1ccc(N2C(=O)CC(S/C(N)=N/N=C/c3ccnc4ccccc34)C2=O)cc1 (configuration not stated)	none (no result: VACV Venus inh, VACV mCherry inh)
CC1(c2nnc(-c3ccncc3)o2)CC(c2ccc([N+](=O)[O-])cc2)=NO1 (configuration not stated)	HCV inh inconclusive
Cc1cc(C)c(S(=O)(=O)N2CCCCC2)c(C)c1N(C)S(=O)(=O)c1ccc(Cl)cc1	HCV inh inconclusive, Pf growth 96h inconclusive, Pf growth 48h 9.3µM
CC1CCCN(Cc2c(O)ccc3c4c(c(=O)oc23)CCCC4)C1 (configuration not stated)	Pf growth 96h 1.5µM, Pf growth 48h 1.3µM
CN(C)c1nc(N2CCN(c3ccccc3)CC2)c(C#N)c(=O)o1	none (no result: VACV Venus inh, VACV mCherry inh)
Oc1ccc(Br)cc1Cn1nnc2ccccc21	Pf growth 48h inconclusive (no result: VACV Venus inh, VACV mCherry inh)
Cc1ccc(S(=O)(=O)N2CCCC(C(=O)N(Cc3cccs3)C3CC3)C2)cc1 (configuration not stated)	HCV inh 16µM, Pf growth 96h 13µM, Pf growth 48h 5.2µM, VACV mCherry inh inconclusive
COc1ccc2[nH]c3c(C)c4ccncc4c(C)c3c2c1	HCV inh 2.2µM, Pf growth 96h 0.37µM, VACV Venus inh 10µM, Pf growth 48h 0.37µM, VACV mCherry inh 7.1µM
O=C(/C=C/c1ccc(F)cc1)NNC(=O)CCN1CCN(Cc2ccccc2)CC1	VACV Venus inh inconclusive, VACV mCherry inh 11µM
Cc1c(-c2ccco2)[n+](=O)c2c(n1[O-])CCCCC2	none (no result: VACV Venus inh, Pf growth 48h, VACV mCherry inh)
CCc1ccc(CN2CCN(Cc3ccc(SC)cc3)CC2)cc1	HCV inh 10µM, Pf growth 48h inconclusive (no result: NS1 function inh)
CC(NS(=O)(=O)c1ccccc1)C(c1cccs1)N1CCN(c2ccccc2)CC1 (configuration not stated)	Pf growth 96h 8.28µM, Pf growth 48h inconclusive (no result: VACV Venus inh, VACV mCherry inh)
CCCCCCCc1c(C)nc(N2CCOCC2)[nH]c1=O	Pf growth 48h 1.5µM (no result: Pf growth 96h, VACV Venus inh, VACV mCherry inh)
CCn1c(CCc2ccccc2)n[nH]c1=S	Pf growth 96h 10.4µM
N=c1c(C(=O)NC2CCCCC2)cc2c(=O)n3ccccc3nc2n1Cc1ccccc1	HCV inh 11µM, Pf growth 96h 5.9µM, Pf growth 48h inconclusive (no result: VACV Venus inh, VACV mCherry inh)
CCN(CC)c1nc(Oc2ccc(C(=O)NN)cc2)nc(Oc2ccc(C(=O)NN)cc2)n1	Pf growth 96h 9.3µM, Pf growth 48h 9.3µM, NS1 function inh inconclusive
COC(=O)C1CCN(c2ccc(Cl)nn2)CC1	Pf growth 96h inconclusive, Pf growth 48h 1.5µM
COc1cccc(/C=N/NC(=S)NCCc2ccccc2)c1OC	none
CCN(C(=O)CSc1nnc(Cn2nnc3ccccc32)o1)c1nc(-c2ccccc2)cs1	HCV inh inconclusive, VACV mCherry inh inconclusive (no result: Pf growth 48h)
COc1cccc2c1C(=O)c1c(O)c3c(c(O)c1C2=O)C[C@@](O)(C(=O)CO)C[C@@H]3O[C@H]1C[C@H](N)[C@H](O)[C@H](C)O1	Pf growth 96h 0.0928µM, Pf growth 48h 0.147µM, NS1 function inh inconclusive
CCc1ccccc1Nc1cc(C(=O)NC2CCC(C)CC2)c2ccccc2n1 (configuration not stated)	none (no result: HCV inh, Pf growth 96h, Pf growth 48h, NS1 function inh)
